Measurements published in publication PMC5892938, “SARNAclust: Semi-automatic detection of RNA protein binding motifs from immunoprecipitation data”.
In all, about 11,000 sequences were measured (“log2 fold change”: median about 0.00022, highest 2% from about 0.34 on). This is one part of the list.

Target: GST-SBP-SLBP (stem-loop binding protein) (Homo sapiens, UniProt Q14493 1-270)
Test: targeted RNA Bind-n-Seq; RBNS binding buffer: 25 mM Tris pH 7.5, 150 mM KCl, 3 mM MgCl2, 0.1% Tween, 0.5 mg/mL BSA, 1 mM DTT; 27 nM protein, 750 pM RNA pool; temperature not stated; high values mean tight binding
Conditions: protein: recombinant; tags: N-terminal GST and SBP (pGEX6P1-SBP); structured_RNA
In short: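 Read counts per sequence supply the binding signal, defined as the DEseq fold change on a binary-logarithm scale. These counts came from RNA of a designed, T7-transcribed oligo pool at 750 pM that bound 27 nM of GST-SBP-tagged protein, made in Rosetta(DE3) pLysS E. coli and glutathione-purified, in RBNS binding buffer. The bound RNA was reverse transcribed with a 10-nucleotide barcoded primer, PCR-amplified and sequenced on a MiSeq with 200-cycle paired-end reads, then processed with FLASH and HISAT2 and collapsed by barcode.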

Sequence | binding signal
GGUCACGUCUCAAUCAACUCUUUUUCCAGGGAAAACCCUGGCGUAUUCAACAGCUCGCAGUCAAG | 0.352 ± 0.225 log2 fold change
GGUCACGUCUCAAUCAACUCAUCUCCCAGGGAAAACCCUGGCAUUCUCAACAGCUCGCAGUCAAG | 0.367 ± 0.304 log2 fold change
GGUCACGUCUCAAUCAACUCUUCUCCCAGGGAAACCCCUGGCAUUCUCAACAGCUCGCAGUCAAG | 0.304 ± 0.257 log2 fold change
GGUCACGUCUCAAUCAACUCUUUUUCCAGGGAAAACCCUGGCAUGUUCAACAGCUCGCAGUCAAG | 0.34 ± 0.244 log2 fold change
GGUCACGUCUCAAUCAACUCAGUUUCCAGGGAAAACCCUGGCUUUCUCAACAGCUCGCAGUCAAG | 0.31 ± 0.297 log2 fold change
GGUCACGUCUCAAUCAACUCCUUAGAGGGGGGGAAAACCCCUUUACCCUCAACCUCAACAGCUCGCAGUCAAG | 0.395 ± 0.407 log2 fold change
GGUCACGUCUCAAUCAACUCCUUAGAGGGGGGGAAAACCCCUUUACCCUCAACUUCAACAGCUCGCAGUCAAG | 0.489 ± 0.43 log2 fold change
GGUCACGUCUCAAUCAACUCCUUAGAGGGGGGGAAAACCCCUUUACCCUCGUUAUCAACAGCUCGCAGUCAAG | 0.302 ± 0.406 log2 fold change
GGUCACGUCUCAAUCAACUCAAUGGAGGGGGGGAAAACCCCUUUACCCUCAAAAUCAACAGCUCGCAGUCAAG | 0.547 ± 0.434 log2 fold change
GGUCACGUCUCAAUCAACUCCUUAGAGGGGGGGAAAACCCCUUUACCCUCAAAAUCAACAGCUCGCAGUCAAG | 0.546 ± 0.43 log2 fold change
GGUCACGUCUCAAUCAACUCUUCAGAGGGGGGGAAAACCCCUUUACCCUCACAAUCAACAGCUCGCAGUCAAG | 0.311 ± 0.418 log2 fold change
GGUCACGUCUCAAUCAACUCAUAGGAGGGGGGGAAAACCCCUUUACCCUCAUCAUCAACAGCUCGCAGUCAAG | 0.315 ± 0.446 log2 fold change
GGUCACGUCUCAAUCAACUCAUAGGAGGGGGGGAAAACCCCUUUACCCUCAACUUCAACAGCUCGCAGUCAAG | 0.451 ± 0.453 log2 fold change
GGUCACGUCUCAAUCAACUCAUCAGAGGGGGGGAAAACCCCUUUACCCUCAACUUCAACAGCUCGCAGUCAAG | 0.39 ± 0.431 log2 fold change
GGUCACGUCUCAAUCAACUCCCCAGAGGGGGGGAAAACCCCUUUACCCUCAUCCUCAACAGCUCGCAGUCAAG | 0.566 ± 0.415 log2 fold change
GGUCACGUCUCAAUCAACUCAUCAGAGGGGGGGAAAACCCCUUUACCCUCAUCCUCAACAGCUCGCAGUCAAG | 0.388 ± 0.447 log2 fold change
GGUCACGUCUCAAUCAACUCCUUAGAGGGGGGGAAAACCCCUUUGCCCUCACCGUCAACAGCUCGCAGUCAAG | 0.412 ± 0.444 log2 fold change
GGUCACGUCUCAAUCAACUCCUUAGAGGGGGGGAAAACCCCUUUGCCCUCCGUAUCAACAGCUCGCAGUCAAG | 0.307 ± 0.406 log2 fold change

Sequence | binding signal
GGUCACGUCUCAAUCAACUCCUUAGAGGGGGGGAAAACCCCUUUGCCCUCGUUUUCAACAGCUCGCAGUCAAG | 0.342 ± 0.445 log2 fold change
GGUCACGUCUCAAUCAACUCCUUAGAGGGGGGGAAAACCCCUUUGCCCUCAACAUCAACAGCUCGCAGUCAAG | 0.411 ± 0.394 log2 fold change
GGUCACGUCUCAAUCAACUCUACGGCAGGAGUUUACUCCUGGAAUCUCAACAGCUCGCAGUCAAG | 0.318 ± 0.232 log2 fold change
GGUCACGUCUCAAUCAACUCAAUAGAGGGGGGGAAAACCCCUUUACCCUCACCAUCAACAGCUCGCAGUCAAG | 0.306 ± 0.41 log2 fold change
GGUCACGUCUCAAUCAACUCAAAAGAGGGGGGGAAAACCCCUUUACCCUCACCAUCAACAGCUCGCAGUCAAG | 0.563 ± 0.413 log2 fold change
GGUCACGUCUCAAUCAACUCUCUAGAGGGGGGGAAAACCCCUUUACCCUCACCAUCAACAGCUCGCAGUCAAG | 0.354 ± 0.424 log2 fold change
GGUCACGUCUCAAUCAACUCAACAGAGGGGGGGAAAACCCCUUUACCCUCACCAUCAACAGCUCGCAGUCAAG | 0.341 ± 0.391 log2 fold change
GGUCACGUCUCAAUCAACUCCACAGAGGGGGGGAAAACCCCUUUACCCUCCAUCUCAACAGCUCGCAGUCAAG | 0.416 ± 0.406 log2 fold change
GGUCACGUCUCAAUCAACUCCAAGGAGGGGGGGAAAACCCCUUUACCCUCAAUCUCAACAGCUCGCAGUCAAG | 0.482 ± 0.442 log2 fold change
GGUCACGUCUCAAUCAACUCCCUAGAGGGGGGGAAAACCCCUUUACCCUCAAUGUCAACAGCUCGCAGUCAAG | 0.558 ± 0.455 log2 fold change
GGUCACGUCUCAAUCAACUCCCUAGAGGGGGGGAAAACCCCUUUACCCUCACAAUCAACAGCUCGCAGUCAAG | 0.389 ± 0.428 log2 fold change
GGUCACGUCUCAAUCAACUCUAUCUCAGGAGUUUACUCCUGUAUAUUCAACAGCUCGCAGUCAAG | 0.337 ± 0.252 log2 fold change
GGUCACGUCUCAAUCAACUCAUCGUCAGGAGUUUUCUCCUGUAAACUCAACAGCUCGCAGUCAAG | 0.313 ± 0.233 log2 fold change
GGUCACGUCUCAAUCAACUCUUUCUCAGGAGUUUCCUCCUGUUUACUCAACAGCUCGCAGUCAAG | 0.312 ± 0.17 log2 fold change
GGUCACGUCUCAAUCAACUCAUCGCCAGGAGUUUGCUCCUGUAUUUUCAACAGCUCGCAGUCAAG | 0.321 ± 0.274 log2 fold change
GGUCACGUCUCAAUCAACUCUUUCUCAGGAGUUUACUCCUGUAUAUUCAACAGCUCGCAGUCAAG | 0.355 ± 0.213 log2 fold change
GGUCACGUCUCAAUCAACUCAAUCUCAGGAGUUUUCUCCUGUAUACUCAACAGCUCGCAGUCAAG | 0.429 ± 0.219 log2 fold change
